The source of these data is PubChem BioAssay (Tox21).

Assay [1] is described as follows: qHTS assay to identify small molecule agonists of the peroxisome proliferator-activated receptor delta (PPARd) signaling pathway - cell viability counter screen (AID 743211). Further: nearly all actives have a fitted effect of over 55% in size. Put shortly:
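In the same wells used for beta-lactamase reporter measurement, cytotoxicity is scored by CellTiter-Glo. HEK293H PPARd-bla cells receive compound for 17 h at 37C following a 5 h settling period.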

A short description of assay [2]: qHTS assay to identify small molecule antagonists of the peroxisome proliferator-activated receptor delta (PPARd) signaling pathway - cell viability counter screen (AID 743213). Further: nearly all actives have a fitted effect of over 50% in size. Put shortly:
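HEK293H PPARd UAS-bla cells, 5 h pre-incubation, compound + L165041 300 nM final, 17 h 37 C; B/G FRET substrate 2 h RT; then CellTiter-Glo 30 min RT, luminescence.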
(In general: In qHTS, concentration-response curves come from the screen itself.)

Assay [3] is described as follows: qHTS assay to identify small molecule agonists of the farnesoid-X-receptor (FXR) signaling pathway - cell viability counter screen (AID 743218). Further: nearly all actives have a fitted effect of over 45% in size. The procedure, abridged: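 Cytotoxicity counter-screen run in parallel, same wells: FXR-UAS-bla HEK 293T cells dosed 16 h at 37 C, viability read by CellTiter-Glo luminescence after 30 min at room temperature.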
Assay [4] in a line: qHTS assay to identify small molecule antagonists of the farnesoid-X-receptor (FXR) signaling pathway - cell viability counter screen (AID 743221; active means well fitted cell-killing curve with a large enough effect in the repeat runs, not every such curve was filed as active; further: nearly all actives have a fitted effect of over 50% in size). Put shortly:
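Here viability was scored by luminescence after CellTiter-Glo addition to wells already read for beta-lactamase. Prior treatment: compound plus CDCA (50 uM final), 16 h, 37 C, HEK 293T FXR-bla cells.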

Assay [5] has as its target Vitamin D3 receptor (Homo sapiens) (UniProt P11473). Put plainly: qHTS assay to identify small molecule agonists of the vitamin D receptor (VDR) signaling pathway (AID 743222; calls by dose curve). Put shortly:
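Quantitative HTS agonist-mode screen: compounds in DMSO were pin-transferred onto VDR-bla cells and incubated 16 h at 37C, 5% CO2. Reporter activity was detected with LiveBLAzer B/G FRET substrate after 2 h at room temperature.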

Assay [6] shares this target. As to the kind of experiment: qHTS assay to identify small molecule antagonists of the vitamin D receptor (VDR) signaling pathway (AID 743223; active means well fitted inhibition curve with a large enough effect in the signal ratio in the repeat runs, not every such curve was filed as active; the % refers to the signal ratio). Put shortly: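 Inhibition of agonist-driven VDR signalling is scored in VDR-bla cells: 3 nM final 1alpha,25-dihydroxyvitamin D3 plus compound, 16 h at 37C, then beta-lactamase detection by FRET substrate fluorescence after 2 h.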

Assay [7] in a line: qHTS assay to identify small molecule agonists of the vitamin D receptor (VDR) signaling pathway - cell viability counter screen (AID 743224). Further: nearly all actives have a fitted effect of over 50% in size. Further: potency means the concentration at half of the fitted maximal effect. Put shortly:
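Viability is measured in the same wells as the VDR-bla reporter assay: after 16 h compound treatment and 2 h substrate loading, CellTiter-Glo is added and luminescence read 30 min later.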

Assay [8] is described as follows: qHTS assay to identify small molecule antagonists of the vitamin D receptor (VDR) signaling pathway - cell viability counter screen (AID 743225). Further: nearly all actives have a fitted effect of over 50% in size. The procedure, abridged: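 Compounds were pinned onto VDR-bla HEK 293T cells together with 1-alpha,25-dihydroxyvitamin D3 at 3 nM final. After 16 h at 37C and 5% CO2 plus the reporter readout, cell viability was measured by CellTiter-Glo luminescence (30 min, room temperature).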

Assay [9] is described as follows: qHTS assay to identify small molecule agonists of the NFkB signaling pathway - cell viability counter screen (AID 1159515; calls by dose curve; further: series mostly up to about 61 µM; nearly all actives have a fitted effect of over 55% in size). Put shortly: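 Multiplexed viability readout: after the 5 hr compound exposure and 1.5 hr FRET substrate step, CellTiter-Glo reagent went into the same NFkB-bla ME-180 wells; ATP luminescence was measured after 30 min at room temperature.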

A short description of assay [10]: qHTS assay to identify small molecule agonists of the endoplasmic reticulum stress response signaling pathway (AID 1159516; active means well fitted activation curve with a large enough effect in the signal ratio in the repeat runs, not every such curve was filed as active; the % refers to the signal ratio; further: potency means the concentration at half of the fitted maximal effect). Put shortly: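 Tox21 10K library screened in quantitative HTS format on ESRE-bla HeLa cells, a beta-lactamase reporter under ER stress response element control; 5 hr treatment, FRET read.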
Assay [11] can be described thus: qHTS assay to identify small molecule agonists of the endoplasmic reticulum stress response signaling pathway - cell viability counter screen (AID 1159517; calls by dose curve). The procedure, abridged: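 HeLa cells carrying an ESRE-driven beta-lactamase reporter receive compound for 5 hr at 37 C. Cell viability is then gauged with CellTiter-Glo by luminescence, 30 min at room temperature.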

A short description of assay [12]: qHTS assay to identify small molecule antagonists of the retinoid-related orphan receptor gamma (ROR-gamma) signaling pathway - cell viability counter screen (AID 1159520). Further: nearly all actives have a fitted effect of over 50% in size. Put shortly:
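Cytotoxicity was read from cellular ATP (CellTiter-Glo luminescence) after 16 hr at 37 C with 1 uM doxycycline induction. The inducer was added 2 hr after compound transfer to Tet-on ROR gamma CHO cells.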

Assay [13] concerns the target Nuclear receptor ROR-gamma (Homo sapiens) (UniProt P51449). As to the kind of experiment: qHTS assay to identify small molecule antagonists of the retinoid-related orphan receptor gamma (ROR-gamma) signaling pathway (AID 1159521). Put shortly:
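Test compounds were applied to Tet-on RORγ CHO cells 2 h ahead of doxycycline hyclate (1 uM final). Luciferase reporter activity was quantified by luminescence after 16 h at 37 C and 5% CO2.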

Assay [14] in a line: qHTS assay to identify small molecule agonists of the AP-1 signaling pathway - cell viability counter screen (AID 1159525; calls by dose curve; further: nearly all actives have a fitted effect of over 55% in size). The procedure, abridged:
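Luminescent ATP readout (Cell Titer Glo, 30 min RT), normalised to DMSO and tetra n-octyl ammonium bromide controls. Cells were ME-180 AP-1-bla in 0.5% dialyzed FBS Opti-MEM, with a 5 h, 37 °C compound exposure.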

The target of assay [15] is Retinoic acid receptor RXR-alpha (Homo sapiens) (UniProt P19793). As to the kind of experiment: qHTS assay to identify small molecule agonists of the RXR signaling pathway (AID 1159527; calls by dose curve; further: nearly all actives have a fitted effect of over 35% in size). The procedure, abridged:
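Using 9-cis retinoic acid as the reference agonist, chemicals were tested in HEK 293T cells […] for 16 hr; substrate loading lasted 2 hr at room temperature.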

Assay [16] deals with Peroxisome proliferator-activated receptor delta (Homo sapiens) (UniProt Q03181). Put plainly: qHTS assay to identify small molecule agonists of the peroxisome proliferator-activated receptor delta (PPARd) signaling pathway (AID 743212; calls by dose curve). Put shortly: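 HEK293H PPARd-bla cells; 5 h preincubation 37 C/5% CO2; compound (DMSO) 37 C; LiveBLAzer B/G FRET substrate 2 h RT; fluorescence intensity.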

The target of assay [17] is Bile acid receptor (Homo sapiens) (UniProt Q96RI1). As to the kind of experiment: qHTS assay to identify small molecule antagonists of the farnesoid-X-receptor (FXR) signaling pathway (AID 743217; active means well fitted inhibition curve with a large enough effect in the signal ratio in the repeat runs, not every such curve was filed as active; the % refers to the signal ratio). Put shortly:
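Antagonist mode against 50 uM (final) chenodeoxycholic acid stimulation in FXR-bla HEK 293T cells, 16 h at 37 °C. Inhibition detected as reduced beta-lactamase activity via LiveBLAzer B/G FRET fluorescence after 2 h at room temperature.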

The target is the same in assay [18]. Put plainly: qHTS assay to identify small molecule agonists of the farnesoid-X-receptor (FXR) signaling pathway (AID 743220; active means well fitted activation curve with a large enough effect in the signal ratio in the repeat runs, not every such curve was filed as active; the % refers to the signal ratio). The procedure, abridged: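 Beta-lactamase reporter under UAS control in GeneBLAzer FXR HEK 293T cells (5000/well) measured with LiveBLAzer FRET substrate after 2 h at room temperature. Compound exposure lasted 16 h at 37C.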
Assay [19] concerns the target Peroxisome proliferator-activated receptor delta (Homo sapiens) (UniProt Q03181). Put plainly: qHTS assay to identify small molecule antagonists of the peroxisome proliferator-activated receptor delta (PPARd) signaling pathway (AID 743215; active means well fitted inhibition curve with a large enough effect in the signal ratio in the repeat runs, not every such curve was filed as active; the % refers to the signal ratio;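 further: cells stimulated with agonist L165041 at 300 nM final during compound exposure; series mostly up to about 62 µM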). The procedure, abridged: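 Inhibition of L165041-driven (300 nM final) PPARd signaling is scored in HEK293H UAS-bla cells. Exposure lasts 17 h at 37 C; beta-lactamase activity is then read by FRET substrate fluorescence after 2 h at room temperature.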

The nature of assay [20]: qHTS assay to identify small molecule agonists of the AP-1 signaling pathway (AID 1159526; calls by dose curve).

Records with an inconclusive call do not appear. Unmarked numbers belong to inactive results. Active and inactive are the calls of the source. Unless noted, the call rests on the fitted dose curve; in most records, active means well fitted curve in the direction sought with a large enough effect in the repeat runs; inconclusive means weak or mixed curves; inactive means no such curve, though single readings can be large; an effect the other way counts as inactive or inconclusive.

Bile acid receptor (Homo sapiens), sequence (Q96RI1 whole entry, looked up): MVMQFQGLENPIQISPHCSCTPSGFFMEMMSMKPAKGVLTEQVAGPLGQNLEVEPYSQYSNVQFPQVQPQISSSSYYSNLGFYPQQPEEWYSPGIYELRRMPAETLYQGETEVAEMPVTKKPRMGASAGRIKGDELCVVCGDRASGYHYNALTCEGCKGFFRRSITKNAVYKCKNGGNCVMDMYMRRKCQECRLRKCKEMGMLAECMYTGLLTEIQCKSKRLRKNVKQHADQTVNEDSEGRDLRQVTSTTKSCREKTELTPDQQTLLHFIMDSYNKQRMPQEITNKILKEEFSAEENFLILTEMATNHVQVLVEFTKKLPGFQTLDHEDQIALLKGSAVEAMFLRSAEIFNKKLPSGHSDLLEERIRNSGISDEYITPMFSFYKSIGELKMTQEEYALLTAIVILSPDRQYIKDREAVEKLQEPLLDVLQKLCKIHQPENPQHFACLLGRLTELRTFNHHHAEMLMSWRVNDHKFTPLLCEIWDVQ
Retinoic acid receptor RXR-alpha (Homo sapiens), sequence (P19793 whole entry, looked up): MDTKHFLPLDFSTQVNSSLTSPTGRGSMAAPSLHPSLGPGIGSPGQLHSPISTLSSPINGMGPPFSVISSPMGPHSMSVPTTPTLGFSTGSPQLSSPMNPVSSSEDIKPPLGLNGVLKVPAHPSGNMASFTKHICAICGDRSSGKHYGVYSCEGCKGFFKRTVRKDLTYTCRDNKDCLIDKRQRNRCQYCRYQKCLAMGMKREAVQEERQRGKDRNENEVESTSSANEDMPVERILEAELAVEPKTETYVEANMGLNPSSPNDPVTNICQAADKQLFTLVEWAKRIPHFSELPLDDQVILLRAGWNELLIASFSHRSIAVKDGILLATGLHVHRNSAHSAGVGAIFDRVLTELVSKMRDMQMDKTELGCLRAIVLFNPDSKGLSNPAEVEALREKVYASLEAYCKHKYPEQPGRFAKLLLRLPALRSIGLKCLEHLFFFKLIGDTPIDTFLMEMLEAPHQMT
Vitamin D3 receptor (Homo sapiens), sequence (P11473 whole entry, looked up): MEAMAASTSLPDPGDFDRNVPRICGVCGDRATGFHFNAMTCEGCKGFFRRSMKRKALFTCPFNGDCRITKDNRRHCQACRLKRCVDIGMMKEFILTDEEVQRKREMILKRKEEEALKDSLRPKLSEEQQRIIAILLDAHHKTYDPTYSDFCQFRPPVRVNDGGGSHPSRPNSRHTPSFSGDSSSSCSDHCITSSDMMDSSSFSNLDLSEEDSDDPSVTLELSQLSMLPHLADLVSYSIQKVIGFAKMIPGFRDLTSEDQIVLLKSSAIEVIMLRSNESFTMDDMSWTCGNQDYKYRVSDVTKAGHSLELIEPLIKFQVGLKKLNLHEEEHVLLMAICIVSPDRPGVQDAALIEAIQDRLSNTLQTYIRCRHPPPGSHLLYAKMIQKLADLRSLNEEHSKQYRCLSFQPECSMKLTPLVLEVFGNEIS
Peroxisome proliferator-activated receptor delta (Homo sapiens), sequence (Q03181 whole entry, looked up): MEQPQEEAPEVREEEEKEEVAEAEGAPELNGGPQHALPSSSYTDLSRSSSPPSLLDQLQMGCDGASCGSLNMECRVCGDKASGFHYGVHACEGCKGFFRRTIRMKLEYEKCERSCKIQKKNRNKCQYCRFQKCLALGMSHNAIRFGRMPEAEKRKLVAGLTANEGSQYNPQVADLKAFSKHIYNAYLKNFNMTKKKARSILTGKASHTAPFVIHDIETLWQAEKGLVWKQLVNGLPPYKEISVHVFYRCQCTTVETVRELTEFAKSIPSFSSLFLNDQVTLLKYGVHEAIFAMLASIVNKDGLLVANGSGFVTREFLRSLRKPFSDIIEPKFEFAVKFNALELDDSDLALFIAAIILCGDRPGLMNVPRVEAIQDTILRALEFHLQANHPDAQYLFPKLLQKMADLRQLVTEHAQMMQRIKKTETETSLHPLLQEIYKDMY

Consider `Cc1cccc(C(C)(C)C)c1O`, for which the Potency result in [1], in assay [2], in assay [3], in assay [4], in assay [6] and in assay [7] was “inactive” throughout. Further, the Potency entry in assay [8], in assay [9], in assay [10], in [12], in assay [13] and in assay [14] was “inactive” each time. For the same compound, the Potency entry in assay [15] is “inactive”. For the same compound, the compound was classed as inactive in assay [5] and in assay [11].

As for `CNS(=O)(=O)Cc1ccc2[nH]cc(CCN(C)C)c2c1`, the Potency result in assay [1], in assay [2], in assay [3], in [4], in assay [7] and in assay [8] was “inactive” each time. In addition, the Potency result in assay [9], in [10], in [12], in assay [13] and in assay [14] was “inactive” in each case. The call in [16], in assay [17], in assay [18], in assay [5] and in assay [11] was inactive.

For the compound `CCCCOc1ccc(CC(=O)NO)cc1`, the call in [19] and in assay [11] was inactive. The Potency entry in assay [6], in [7], in assay [8], in assay [9], in assay [10] and in assay [12] was “inactive” in each case. For the same compound, the Potency result in [13], in assay [14] and in assay [20] was “inactive” throughout.

As for `O=C(O)[C@@H]1[C@H]2C[C@H]3c4[nH]c5ccccc5c4CCN3C[C@@H]2CC[C@@H]1O`, the Potency result in assay [1], in assay [3], in [4], in [7], in [9] and in assay [10] was “inactive” each time. The Potency entry in assay [12], in [13], in assay [14] and in assay [15] was “inactive” each time. Moreover, the compound was classed as inactive in [16], in assay [19], in assay [18], in [5] and in [11].

Regarding `O=C(O)Cc1sc(-c2ccccc2)nc1-c1ccc(Cl)cc1`, the Potency entry in assay [1], in assay [2], in assay [3], in [4], in [6] and in assay [7] was “inactive” in each case. Besides, the Potency entry in assay [9], in assay [10], in [12], in assay [13] and in assay [14] was “inactive” throughout. Further, the outcome in assay [16], in [19], in assay [18] and in assay [11] was inactive.

As to `Nc1nc(N)c2nc(CNc3ccc(C(=O)N[C@@H](CCC(=O)O)C(=O)O)cc3)cnc2n1`, the Potency is 0.0288 µM (active) in [7] and 51.3 µM (active) in assay [10]. The Potency result in assay [9], in [12], in [13], in assay [14] and in assay [20] was “inactive” each time. Besides, in assay [11], the result was inactive.

`CN(C)CCCOc1nn(Cc2ccccc2)c2ccccc12`: the compound was called inactive in [16] and in assay [11]. Besides, the Potency result in assay [3], in assay [4], in assay [7], in [8], in assay [9] and in assay [10] was “inactive” in each case. Besides, the Potency entry in [12], in assay [13], in assay [14] and in assay [15] was “inactive” each time.

As for `O=C(/C=C/c1ccc(O)c(O)c1)O[C@@H]1C[C@](O)(C(=O)O)C[C@@H](O)[C@H]1O`, the Potency result in [1], in [4], in assay [7], in [8], in assay [9] and in assay [10] was “inactive” throughout. The Potency entry in [12], in assay [13], in assay [14] and in assay [15] was “inactive” throughout. In addition, the compound was classed as inactive in [16], in assay [19] and in assay [11].

In the case of `CC(C)c1cccc(C(C)C)c1NC(=O)NS(=O)(=O)c1cc(C(C)(C)O)co1`, the Potency result in assay [1], in [2], in assay [3], in [4], in [7] and in assay [8] was “inactive” in each case. Also, the Potency result in assay [9], in assay [10], in assay [12], in [13] and in [14] was “inactive” throughout. In addition, the compound was classed as inactive in [16], in assay [19], in [17], in [18], in assay [5] and in [11].
